Assay results from PubChem BioAssay (EPA / NIEHS).
Results filed as inconclusive are left out. The source made the active and inactive calls. How the source made its calls: active means hit-call score of the fitted dose curve at least 0.9, where 1 is the maximum; inconclusive means response in the unintended direction; inactive means score below 0.9.

The compounds below were run against human Peroxisome Proliferator-activated Receptor alpha (PPARa), PPARA (gene 5465) (UniProt Q07869) (assay: ATG_PPARa_TRANS: Attagene TRANS-FACTORIAL HepG2 Assay for human Peroxisome Proliferator-activated Receptor alpha (PPARa) (AID 2283001);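 on AC50: potency for gain of reporter signal over DMSO so agonist or activator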).
Chain of human Peroxisome Proliferator-activated Receptor alpha (PPARa), PPARA (gene 5465) (Q07869 whole entry, looked up): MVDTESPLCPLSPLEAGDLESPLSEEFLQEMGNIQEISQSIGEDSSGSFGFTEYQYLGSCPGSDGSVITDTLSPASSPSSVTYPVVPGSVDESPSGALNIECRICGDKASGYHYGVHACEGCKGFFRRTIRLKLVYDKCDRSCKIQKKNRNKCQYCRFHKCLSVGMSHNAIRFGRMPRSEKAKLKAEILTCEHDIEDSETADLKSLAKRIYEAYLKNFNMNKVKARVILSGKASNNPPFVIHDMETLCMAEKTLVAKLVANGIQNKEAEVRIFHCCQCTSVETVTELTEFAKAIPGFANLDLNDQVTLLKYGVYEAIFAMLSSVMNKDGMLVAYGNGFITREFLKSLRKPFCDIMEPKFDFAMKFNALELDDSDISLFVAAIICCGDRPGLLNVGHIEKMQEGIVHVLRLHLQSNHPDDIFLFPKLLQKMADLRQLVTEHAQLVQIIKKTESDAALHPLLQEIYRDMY
Description: ATG_TRANS is a cell-based, multiplexed-readout assay that uses HepG2, a human liver cell line, with measurements taken at 24 hours after chemical dosing in a 24-well plate.ATG_PPARa_TRANS is one of 30 assay component(s) measured or calculated from the ATG_TRANS assay. It is designed to make measurements of mRNA induction, a form of inducible reporter, as detected with fluorescence intensity signals by Reverse transcription polymerase chain reaction (RT-PCR) and Capillary electrophoresis technology.Data from the assay component ATG_PPARa_TRANS was analyzed into 1 assay endpoint. This assay endpoint, ATG_PPARa_TRANS, was analyzed in the positive analysis fitting direction relative to DMSO as the negative control and baseline of activity. Using a type of inducible reporter, measures of mRNA for gain-of-signal activity can be used to understand the reporter gene at the transcription factor-level as they relate to the gene PPARA. Furthermore, this assay endpoint can be referred to as a primary readout, because this assay has produced multiple assay endpoints where this one serves a reporter gene function. To generalize the intended target to other relatable targets, this assay endpoint is annotated to the nuclear receptor intended target family, where the subfamily is non-steroidal.
Human liver HepG2 cells are transiently transfected with multiple reporter transcription units (MRTUs) in 6-well plates using FuGene 6 reagent (Roche; 3 ml FuGene/1 mg DNA). The MRTU constructs are regulated by a cis-regulating element (promoter). […] A major difference between the CIS and TRANS system is that in CIS activities of endogenous TFs are measured, whereas the TRANS assay evaluates changes in activities of exogenous, chimeric NR-Gal4 proteins. […] At the end of 24 hour incubation, total RNA was isolated using TriZol reagent (Invitrogen). The isolated RNA is then reverse-transcribed using oligo(dT) primer and Mo-MLV reverse transcriptase (Invitrogen) with DNAse I (Ambion) treatment for 30 min. The one-tenth of the produced cDNA was amplified by PCR using Taq DNA polymerase (Invitrogen) and two reporter sequence-specific primers. The PCR products were fluorescently labeled by primer extension with 6-arboxyfluorescein (6-FAM) 5'-labeled reporter sequence-specific primer (2 min at 95 C, 20 s at 68 C and 10 min at 72 C) and these products were digested with 5U of HpaI (New England Biolabs) for 2h at 37 C. The fragments were purified using Qiaquick PCR columns (Qiagen), analyzed on an ABI 3130xL genetic analyzer (Applied Biosystems) with peak positions identified by using a set of X-rhodamine (ROX)-labeled MapMarker1000 molecular weight standards (BioVentures). The raw capillary electrophoresis data was processed using Attagraph software (Attagene).
In the case of `CC(C)Cc1ccc(C(C)C(=O)O)cc1` (stereo not given), the AC50 is reported as 31 µM (active). In the case of `CCCCCCCCOC(=O)c1ccc(O)cc1`, the outcome is reported as “inactive”. `CC(=O)CC(=O)N(C)C` was tested, and the outcome was “inactive”. `Nc1ccc(N)c([N+](=O)[O-])c1` was tested, and the outcome was “inactive”. `c1coc(CNc2ncnc3nc[nH]c23)c1` was tested, and the outcome was “inactive”. For `O=c1cc[nH]cc1`, the outcome was “inactive”. For `OCCN1CCOCC1`, the outcome was “inactive”. `c1ccc(Sc2ccccc2)cc1` was tested, and the outcome was “inactive”. With `C=C(C)CCCC(C)CCO` (stereo not given) the outcome was “inactive”. With `CCC(C)(CCCC(C)C)OC(C)=O` (stereo not given) the outcome was “inactive”. For `O=Cc1ccccc1O`, the outcome was “inactive”. `C=CCOC(=O)/C=C\C(=O)OCC=C` was tested, and the AC50 was 27.5 µM (active). For `CN(C)c1ccc(C=O)cc1`, the outcome was “inactive”. With `CCCCCc1cccc(=O)o1` the outcome was “inactive”. In the case of `CCCC(O)C(CC)CO` (stereo not given), the outcome is reported as “inactive”. With `C1=COCCC1` the outcome was “inactive”. With `CC1=CCC(C(C)(C)O)CC1` (stereo not given) the outcome was “inactive”. In the case of `COc1cc(OC)c2ccc(=O)oc2c1`, the outcome is reported as “inactive”. In the case of `C=C(C)C(=O)OCCC[Si](OC)(OC)OC`, the outcome is reported as “inactive”. With `CC(CO)c1ccccc1` (stereo not given) the outcome was “inactive”. `C/C=C(\C)C(=O)OC/C=C(\C)CCC=C(C)C` was tested, and the outcome was “inactive”. `CCOC(=O)C(=O)OCC` was tested, and the outcome was “inactive”. For `CN(C)C(=O)Nc1ccccc1`, the outcome was “inactive”. `CC(=O)OC(C)(C)C` was tested, and the outcome was “inactive”. In the case of `CCCCCCCCSCc1cc(C)c(O)c(CSCCCCCCCC)c1`, the outcome is reported as “inactive”. `Cc1cc(O)c2c(c1)C(=O)c1cc(O)cc(O)c1C2=O` was tested, and the AC50 was 27.5 µM (active). For `C=CC(C)(CCC=C(C)C)OC(=O)CC` (stereo not given), the outcome was “inactive”. `CCC(=O)OC(C)(C)C1CC=C(C)CC1` (stereo not given) was tested, and the outcome was “inactive”. For `NC(=O)c1cnccn1`, the outcome was “inactive”. In the case of `CC(C)=CCCC(C)=CC(=O)O`, the outcome is reported as “inactive”. `CCc1cccc(O)c1` was tested, and the outcome was “inactive”. With `N=C1N=C(N)c2ccccc21` the AC50 was 173 µM (active). With `CCCCCCCCCCCCS` the outcome was “inactive”. In the case of `C1COCO1`, the outcome is reported as “inactive”. With `CCOC(=O)CCCCCCCCC(=O)OCC` the outcome was “inactive”. In the case of `CC(=O)c1ccc(C)cc1`, the outcome is reported as “inactive”. In the case of `C=CC(=O)OCCCCCC`, the outcome is reported as “inactive”. `CC/C=C\CCOC(C)OCC` (stereo not given) was tested, and the outcome was “inactive”. In the case of `COc1ccccc1NC(=O)CC(C)=O`, the outcome is reported as “inactive”. In the case of `CCCOC(=O)CC`, the outcome is reported as “inactive”.
